A selection: hits, their analogues and other compounds. The true share with any hit is near 1.5%.
rTrxR1 inhibitor: rat TrxR1 inhibition | O89049 | recombinant rTrxR1, NADPH fluorescence consumption, selenite substrate | Potency, µM (doses to about 114 µM), inactives show at the highest dose activity change, negative = inhibition, most hits filed as inhibitors | 390,000 compounds, 1% hits; also: potency is read from the fitted curve at half-maximal effect; nearly all actives have a fitted effect of over 65% in size
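Rat TrxR1 (90 nM in the dispensed reagent) was pre-reduced with 400 uM NADPH for 5 min at room temperature, then incubated with compound for 15 min. After 400 uM selenite was added, NADPH fluorescence (Ex 340/Em 450 nm) was followed for 8 min.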
Eya2 inh: Eya2 (human) phosphatase inhibition | O00167 | recombinant Eya2, OMFP fluorescence dephosphorylation (OMFP is methylfluorescein phosphate) | Potency, µM (series often up to 76.9 µM), for inactives: at the top dose activity, negative = inhibition, most hits filed as inhibitors | 330,000 compounds, 0.006% hits; also: potency is read from the fitted curve at half-maximal effect
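Eya2 (0.2 uM) preincubated 10 min at ambient with compound, then OMFP substrate added at 50 uM; 10 min reaction in 50 mM HEPES pH 7.5, 50 mM NaCl, 5 uM MgCl2, 0.05% BSA, 1 mM DTT. Fluorescence read at Ex 485/Em 525 nm.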
TrxR1 substrate: substrates of rat thioredoxin reductase 1. Potency, µM (doses to about 114 µM), for inactives: at the top dose activity change, negative = substrate turnover. purified TrxR1 substrate turnover, NADPH consumption readout. AID 588456. 390,000 compounds, 0.01% hits. O89049; also: potency is read from the fitted curve at half-maximal effect; nearly all actives have a fitted effect of over 50% in size
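Rat TrxR1, dispensed at 90 nM, was prereduced with 400 uM NADPH (final) for 5 min at ~22 deg C, then incubated with compound 15 min before 400 uM selenite. A first-read NADPH fluorescence drop versus no-compound background flagged substrates.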
CtBP-E1A inh: inhibitors of CtBP/E1A interaction | AlphaScreen GST-E1A/His-CtBP binding, 1536-well; hits give low values | activity change, % (concentration not given with the values) | 340,000 compounds, 0.49% hits; in the data active = activity change below about -65%; inconclusive = mostly about -30% to -63%
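AlphaScreen with 125 nM GST-E1A and 125 nM His-CtBP (5X stocks) in Tris pH 8.0, 300 mM NaCl, BSA, Tween 20, TCEP. Compounds preincubated 2 h at 37 deg C, then glutathione donor/nickel acceptor beads added for 1 h at 37 deg C in dark.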
GALK inhibitor: inhibitors of human galactokinase | AID 1868 | Potency, µM (series often up to 57.5 µM), without a hit: top-dose activity change, negative = inhibition, hits mostly inhibitors | 270,000 compounds, 0.007% hits | Purified GALK, Kinase-Glo residual ATP luminescence; also: potency is read from the fitted curve at half-maximal effect
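5 nM enzyme, 35 uM ATP, 100 uM galactose, 20 mM HEPES pH8.0, 5 mM MgCl2; 1 h RT; residual ATP by Kinase-Glo Plus luminescence, qHTS format.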
Six1-Eya2 blk: Six1/Eya2 interaction inhibition; AID 651725; Q15475+O00167; 360,000 compounds, 0.56% hits; AlphaScreen GST-Six1/His-Eya2 binding, biochemical; hits give low values; activity change, % (concentration not given with the values); in the data active = activity change below about -65%; inconclusive = mostly about -30% to -63%
Target sequence (O00167 whole entry, looked up): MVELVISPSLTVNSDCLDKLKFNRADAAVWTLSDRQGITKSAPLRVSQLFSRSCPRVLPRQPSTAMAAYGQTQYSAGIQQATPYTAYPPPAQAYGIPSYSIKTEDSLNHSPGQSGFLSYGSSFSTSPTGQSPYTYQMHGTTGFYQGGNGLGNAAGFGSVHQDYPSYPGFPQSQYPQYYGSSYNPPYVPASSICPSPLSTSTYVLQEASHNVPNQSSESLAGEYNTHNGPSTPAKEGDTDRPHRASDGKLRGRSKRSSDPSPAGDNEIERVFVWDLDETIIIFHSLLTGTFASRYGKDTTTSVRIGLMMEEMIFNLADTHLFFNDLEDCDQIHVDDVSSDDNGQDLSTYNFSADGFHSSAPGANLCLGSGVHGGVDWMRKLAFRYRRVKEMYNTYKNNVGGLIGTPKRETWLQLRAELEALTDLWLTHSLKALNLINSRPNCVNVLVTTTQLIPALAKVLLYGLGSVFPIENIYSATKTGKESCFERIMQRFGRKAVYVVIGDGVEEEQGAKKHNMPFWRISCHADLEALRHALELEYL
Target sequence (Q15475 whole entry, looked up): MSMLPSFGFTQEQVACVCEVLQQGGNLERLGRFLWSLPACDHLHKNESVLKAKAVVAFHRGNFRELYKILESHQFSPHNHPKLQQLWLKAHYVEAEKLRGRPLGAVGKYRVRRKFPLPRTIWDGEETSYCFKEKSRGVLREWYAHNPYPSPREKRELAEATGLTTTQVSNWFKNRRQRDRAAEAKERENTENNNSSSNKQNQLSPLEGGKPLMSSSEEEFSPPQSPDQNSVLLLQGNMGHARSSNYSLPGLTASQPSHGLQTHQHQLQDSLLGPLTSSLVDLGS
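GST-Six1 + His-Eya2 (5X stock: 250/500 nM); Tris pH 8.0, 300 mM NaCl, 0.05% BSA, 0.02% Tween 20; GSH donor/Ni acceptor beads; 1 h 37 °C dark; AlphaScreen readout.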
* = called active by the depositor; ? = inconclusive; . = no result shown; [ ] = dose if it differs, or a comment. Unless noted, calls follow the shape of the dose curve; as a rule, active = well fitted curve in the direction sought with a large enough effect; inconclusive = small, poorly fitted or top-dose-only effect, or another doubt; inactive = no such curve, though single readings can be large; an effect the other way counts as inactive or inconclusive. % is scaled to controls: 0 for no effect and ±100 for the full control effect.

SMILES	rTrxR1 inhibitor	Eya2 inh	TrxR1 substrate	CtBP-E1A inh	GALK inhibitor	Six1-Eya2 blk
CCc1nnc(NC(=O)CSc2nccn2Cc2ccc(F)cc2)s1	20%[57.1 µM]	.	11%[57.1 µM]	.	.	.
COc1ccc(C(=O)N2CCN(Cc3cc(OC)c(O)c(OC)c3)CC2)cc1OC	25µM*	5%	12%	-5	1%	4
Cc1ccc(OC(=O)CCS(=O)(=O)c2ccc(C)cc2)cc1	6%	1%	-3%	-3	8%	1
CCCCc1ccc(C(=O)N/C(=C\c2ccc(C)cc2)C(=O)NC2CCCCC2)cc1	-14%	.	-14%	.	.	.
O=C(NCc1ccco1)c1ccc(Cl)c(S(=O)(=O)Nc2ccccc2)c1	3%	3%	0%	-5	9%	-10
CC(=O)Nc1ccc(NC(=O)C2CCC(N3C(=O)C4C5C=CC(C6CC56)C4C3=O)CC2)cc1 (stereo not given)	25µM*	11%	2%	.	1%	3
O=[N+]([O-])c1c(Nc2ccccn2)cc(Cl)c2nonc12	1.3µM*	2%	-12%	1	.	0
Cc1cccc(-n2c(SCC(=O)c3ccccc3)nnc2-c2ccc(Br)cc2)c1	24%[57.1 µM]	.	8%[57.1 µM]	.	.	.
Cc1cc(C)c2c(c1)-c1c(ssc1=S)C(C)(C)N2C(=O)CSc1nncn1C	-18%	12%	-9%	-67*	8%	-67*
Cc1c(CC(=O)N[C@@H](C)C(=O)O)c(=O)oc2c(C)c3occ(-c4ccccc4)c3cc12	-9%	6%	0%	-83*	-4%	-65*
CC(=O)c1ccc(OCc2cc(C(=O)N3CC[C@@H]4CCCC[C@H]4C3)no2)cc1	25µM*	-11%	-13%	-3	4%	8
CC(C)(C)n1ncc2c(=O)n(Cc3c(F)ccc(F)c3Cl)cnc21	9%	.	2%	.	.	.
CNc1ccc(Br)cc(C(=O)/C=C/c2ccc(OC)cc2)c1=O	-66%	4%	0%[57.1 µM]	0	1%	0
CC(C)CC(N)c1csc(Nc2ncccn2)n1 (stereo not given)	.	.	.	-71*	.	?
c1ccc(-c2nccc(-c3ccco3)n2)nc1	-19%	-17%	-2%	-67*	0%	?
O=C(Oc1cccc2cccnc12)c1cccc([N+](=O)[O-])c1	-4%[57.1 µM]	-10%	-7%[57.1 µM]	-75*	-2%	-69*
Cc1ccc2nc(/C(C#N)=C\c3ccc([N+](=O)[O-])o3)[nH]c2c1	?	1%	5%[57.1 µM]	-2	0%	12
CCS(=O)(=O)c1ncc(Cl)c(C(=O)N2CCN(c3cccc(Cl)c3)CC2)n1	0.4µM*	.	-1%	.	.	.
S=C(NCCCc1cnc[nH]1)NCCCN(CCc1ccccc1)c1ccc(Br)cn1	-8%	.	-1%	.	.	.
O=C(/C=C/c1ccccc1Cl)c1ccccc(=O)c1O	35µM*	5%	-7%	5	.	-20
CS(=O)(=O)c1ccc(C(=O)OCC(=O)Nc2cccnc2Cl)cc1[N+](=O)[O-]	2.5µM*	-23%	3%	-23	.	-11
O=C(N/N=C/c1cc(Cl)ccc1O)c1cccnc1	2%	10%	-6%	-91*	1%	-68*
O=C(Cn1cnc([N+](=O)[O-])n1)N/N=C/c1ccccc1O	3%	0%	-1%	-95*	-1%	-92*
COc1ccc(/C=C/c2sc3ccccc3[n+]2CCCCI)cc1OC	?	.	-17%	.	.	.
CCOC(=O)c1ccc(N2C(=O)C3CC=CCC3C2=O)cc1 (stereo not given)	-7%	4%	10%[57.1 µM]	4	2%	2
SMILES	rTrxR1 inhibitor	Eya2 inh	TrxR1 substrate	CtBP-E1A inh	GALK inhibitor	Six1-Eya2 blk
CC(C)(C)n1ncc2c(=O)n(Cc3ccccc3Cl)cnc21	1%	.	-2%	.	.	.
CN(C)c1ccc(CNc2ncc(Br)cc2Br)cc1	5%[0.457 µM]	11%	10%[57.1 µM]	?	.	-66*
O=C(c1ccc(F)cc1)N1c2nc(-c3ccco3)nn2C2(CCCCC2)[C@@H]2CCCC[C@@H]21	?	.	1%	.	.	.
CCCN(C)CCCOc1cc2nc(N3CCCN(C)CC3)nc(NC3CCN(C)CC3)c2cc1OC	-25%	.	74%	.	.	.
CCOc1ccc(NC(=O)CSc2nc(N)c(-c3ccccc3)c(=O)[nH]2)cc1	17%[57.1 µM]	2%	8%	2	-1%	3
COC(=O)c1ccccc1NC1=C/C(=N\S(=O)(=O)c2ccc(C(=O)O)cc2)c2ccccc2C1=O	?	0%	?	-80*	?	?
CCCC(=O)N(C1CC(C)C(C#N)(C#N)C1(C#N)C#N)N(C)C (stereo not given)	2.5µM*	2%	13%[57.1 µM]	-4	1%	-29
O=C(CCCN1C(=O)/C(=C\c2cccs2)SC1=S)NNC(=O)c1ccncc1	14%[11.4 µM]	13%	7%[57.1 µM]	-26	-7%	1
Cc1ccc2ccc3cc(C(=O)Nc4ccc(C)c(F)c4)nc3c2[nH]1	-9%	.	-11%	.	.	.
COc1ccc(O)c(/C=N/NC(=O)c2cc(=O)[nH]c3ccccc23)c1	19%	-9%	6%	?	1%	-92*
O=C(Nc1cccc(S(=O)(=O)N2CCOCC2)c1)[C@@H]1CCCN1S(=O)(=O)c1ccc(Cl)cc1	3%	5%	-4%	-65*	0%	?
CC(/C=N/NC(=O)Cc1cccs1)=C\c1ccccc1	-11%	2%	-5%	1	1%	-2

Screens as filed in PubChem BioAssay.
